In PubChem BioAssay AID651803 (National Center for Advancing Translational Sciences (NCATS), 2012):
Among all 1,200 compounds or so, fewer than 10 were called active. Calls follow the shape of the dose curve; as a rule, active = well fitted curve in the direction sought with a large enough effect; inconclusive = small, poorly fitted or top-dose-only effect, or another doubt; inactive = no such curve, though single readings can be large or run the other way. A selection follows. Residues, ends and D or L forms follow the SMILES beside them.

Molecular target: Transcriptional regulator ERG (Homo sapiens) (UniProt P11308)
Sequence (P11308 whole entry, looked up): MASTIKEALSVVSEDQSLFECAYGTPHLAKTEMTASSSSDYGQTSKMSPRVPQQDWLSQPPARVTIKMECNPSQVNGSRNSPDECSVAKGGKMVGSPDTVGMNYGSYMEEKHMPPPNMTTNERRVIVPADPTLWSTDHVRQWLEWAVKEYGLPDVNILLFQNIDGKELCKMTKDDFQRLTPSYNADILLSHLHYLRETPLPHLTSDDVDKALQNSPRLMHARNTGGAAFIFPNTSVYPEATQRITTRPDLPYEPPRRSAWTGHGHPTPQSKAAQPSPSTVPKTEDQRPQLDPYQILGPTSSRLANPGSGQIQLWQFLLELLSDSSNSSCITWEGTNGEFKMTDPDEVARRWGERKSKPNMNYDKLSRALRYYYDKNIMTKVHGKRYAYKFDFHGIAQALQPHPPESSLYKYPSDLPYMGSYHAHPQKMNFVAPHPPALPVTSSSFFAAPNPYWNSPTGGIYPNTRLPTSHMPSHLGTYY
Assay: qHTS for Small Molecule Inhibitors of the ERG Ets/DNA interaction: TR assay against cherry picks; also: % of control where 0% means no effect
Conditions: ERG Ets domain-DNA fluorescence polarization, Texas red probe; series mostly up to 154 µM; activity change, negative = inhibition: at the top concentration
From the text: The Ets family of proteins is a family of ~30 conserved transcription factors defined by the presence of an ~85 amino acid domain referred to as the Ets domain, which mediates sequence-specific DNA binding to a core DNA element GGAA/T.The Ets family member ERG has been linked to several neoplasms. […] More extensive studies of the effects of over-expression of ERG in prostate cells have recently been carried out and have shown that over-expression of ERG results in increased invasion. […] We will carry out a high throughout screen to identify inhibitors of the interaction between ERG and DNA using a fluorescence polarization (FP) assay with a His-tagged ERG Ets domain and fluorescently-labeled DNA probes to develop small molecule inhibitors of this interaction as probes to test this hypothesis and lay the groundwork for the development of targeted therapies against ERG. This is the confirmation against the cherry picks in theprimary screening assay. NIH Molecular Libraries Probe Production Network [MLPCN] NIH Chemical Genomics Center [NCGC] Grant: NS066464 PI Name: John Bushweller, University of Virgina
1.5 ul of protein solution (1 uM ERG domain in 300mM KCl, 50mM Tris-HCl, 1mM EDTA, 1mM DTT, pH 7.5); 20 nl Control plate and compound library plate; 1.5 ul mixture of 5 nM Fluorescein-DNA and 100nM Texas-615-DNA solution in same buffer as above solution; measure fluorescence polarization sequentially for fluorescein (Excitation = 480 nm, Emission = 535s, 535p nm) and Texas red (Excitation = 555 nm, Emission = 632s, 632p nm).

Activity change, negative = inhibition, inactive:
Cc1ccccc1OCc1nnc(SCC(=O)Nc2ccc(N3CCOCC3)c(Cl)c2)n1C -15.8%
O=C(O)c1cc(O)c2c(c1)[C@H]([C@H]1c3cc(C(=O)O)cc(O)c3C(=O)c3c(O[C@@H]4O[C@H](CO)[C@@H](O)[C@H](O)[C@H]4O)cccc31)c1cccc(OC3O[C@H](CO)[C@@H](O)[C@H](O)[C@H]3O)c1C2=O (some centres not stated) -12.2%
COc1ccccc1CN(C)C(=O)C(NC(=O)Cc1cccc2ccccc12)C(C)C (configuration not stated) -0.0885%
O=C(CN1C=NS(=O)(=O)c2ccccc21)Nc1ccc(Br)cc1 -7.5%
Cc1ccc(S(=O)(=O)NCC(=O)N(CC(=O)NCC2CCCO2)c2cccc(F)c2)cc1 (configuration not stated) -5.86%
Clc1ccc(SCc2nc3ccccc3[nH]2)cc1 -2.08%
CCc1n[nH]c(=S)n1/N=C/c1ccc(N(C)c2ccccc2)cc1 1.89%
CNC(=O)c1cccc(-n2c(C)nc3cccnc32)c1C 13%
Cc1ccc(/C=C2\SC(N3CCCCC3)=NC2=O)cc1 -1.4%
CCc1cccc(NC(=O)C2CCCN(S(=O)(=O)c3ccc4[nH]c(=O)ccc4c3)C2)c1 (configuration not stated) 0.67%
COc1ccc(-c2ccc(SCC(=O)NCc3ccc4c(c3)OCO4)nn2)cc1OC -14.9%
C=CCn1c(=O)[nH]c2cc(C(=O)N3CC=C(c4ccccc4)CC3)ccc2c1=O 0.0273%
COc1ccccc1CNC(=O)CCNC(=O)C1CCN(S(=O)(=O)c2ccccc2)CC1 -4.44%
Oc1ccc(Nc2ccc3ccccc3c2)cc1 -16%
Cc1ccc(OCC(=O)OCC(=O)c2ccccc2)cc1C 4.59%
CC(C)N1CCC(N2CCN(Cc3cccc4nonc34)CC2CCO)CC1 (configuration not stated) 6.57%
O=C(O)CNC(=O)/C(=C\c1ccc2c(c1)OCO2)NC(=O)c1ccc(Br)cc1 3.73%
O=C(COc1coc(CN2CCCc3ccccc32)cc1=O)Nc1cccc([N+](=O)[O-])c1 2.41%
COc1cccc(CC2(CO)CCN(S(=O)(=O)N(C)C)CC2)c1 2.59%
CCOc1cc(C2c3c(oc4ccccc4c3=O)C(=O)N2Cc2ccc(OC)cc2)ccc1O (configuration not stated) -8.68%
Cc1cccc(-c2oc3ccccc3c2-c2ccc3c(c2)OCO3)c1 2.05%
Cc1ncc([N+](=O)[O-])n1CC(=O)N/N=C/c1ccc(F)cc1 -3.78%
Cc1ccc(C(=O)Nc2ccc(C(=O)N/N=C/c3c[nH]c4ccccc34)cc2)cc1 -28.5%
Cc1ccc(/C=C2\Sc3ccccc3C2=O)s1 -2.68%
COc1ccc([C@@H](NC(=O)OC(C)(C)C)C(=O)OC(C)(C)C)cc1 -13.8%
O=c1ccc(-c2ccc(S(=O)(=O)Nc3cccc(Br)c3)o2)n[nH]1 2.8%
Nn1c(Cc2ccccc2)nc2sc3c(c2c1=O)CCC3 5.36%
CCCN(CCC)Cc1c(C(=O)N/N=C/c2cccs2)nnn1-c1nonc1N 1.84%
Cn1c(CNC(=O)CNC(=O)c2ccc(C(C)(C)C)cc2)cc(=O)n(C)c1=O -3.56%
C/C(=N\Nc1ccc(C#N)cc1[N+](=O)[O-])c1ccc(C)o1 0.206%
CC(=O)Nc1ccc(NC(=O)C(C)OC(=O)C2CCN(S(=O)(=O)c3ccc4c(c3)OCCO4)CC2)cc1 (configuration not stated) 1.51%
CCS(=O)(=O)N1CCC(C(=O)OCC(=O)c2ccc(Br)cc2)CC1 8.14%
Cn1c(SCC(=O)N2CCN(C(=O)c3ccco3)CC2)nnc1-c1ccc(NS(C)(=O)=O)cc1 -9.66%
CCOC(=O)N1CCC(NC(=O)Cc2ccccc2)CC1 1.65%
CC(=O)NC(Cc1ccccc1)C(=O)NC(Cc1ccccc1)C(=O)O (stereo not drawn) (Ac-Phe-Phe-OH; configuration not given here) 8.39%
COc1ccccc1C(=O)Nn1c(-c2cccs2)nc2ccccc2c1=O 2.95%
Cc1c(OC(C(=O)O)c2ccccc2)ccc2c(-c3ccccc3)cc(=O)oc12 (configuration not stated) 3.4%
COc1cc(C(=O)Cc2nc3ccccc3n2C)cc(OC)c1OC -6.52%
CC(=O)Nc1ccc(NC(=O)Nc2ccc(C)cc2C)cc1 1.3%
CCOc1ccc(N/C(SCc2cccc([N+](=O)[O-])c2)=C(/C#N)C(N)=O)cc1 -6.84%
CC(C)(C)SC(=O)CC1NS(=O)(=O)OC2CCCCC12 (configuration not stated) 1.13%
Cc1cccn2c(=O)cc(COc3ccc(NC(=O)C(C)C)cc3)nc12 -1.94%
CCc1nnc2c(N3CCN(c4cccc(C(F)(F)F)c4)CC3)nc3ccccc3n12 -11.3%
COC(=O)c1ccc2c(=O)n(CCN3CCOCC3)c(SCC(=O)Nc3ccc(OC)cc3OC)nc2c1 7.16%
COc1ccc(S(=O)(=O)N2CCc3ccccc32)cc1C(=O)N(CC(C)C)C1CCS(=O)(=O)C1 (configuration not stated) 0.304%
FC(F)(F)COc1cc(-c2nnc(SCc3ccccc3)n2Cc2ccco2)cc(OCC(F)(F)F)n1 -11.3%
N/C(=N\c1nc2ccccc2o1)NC(=O)c1cccc(Br)c1 1.54%
Cc1ccccc1OCC(=O)Nc1ccc2[nH]ncc2c1 -5.59%
CCN1CCN(CCCN(Cc2cccs2)C(=S)Nc2ccccc2C)CC1 -20.8%
Nc1ccc2nc3c(=O)n(CCc4ccccc4)c(=O)[nH]c3nc2c1 38.9%
CCOC(=O)C1=C(C)N(C[C@@H]2CC[C@@H](Cc3ccc(-c4ccccc4)cc3)O2)C(=O)NC1c1ccc([N+](=O)[O-])cc1 (some centres not stated) 0.997%
COc1cc(/C=C/C(=O)OCC(=O)NC(=O)NC2CCCCC2C)ccc1OC(F)F (configuration not stated) 1.76%
O=S(=O)(NCCC1=CCCCC1)c1ccc(OC(F)(F)F)cc1 -22.2%
CCN1C(=O)CSc2ccc(C(=O)NC3CCCCC3)cc21 1.14%
COc1ccc(C2(C(=O)Nc3ccc(OC)cc3OC)CCCC2)cc1 -3.52%
CC1COc2ccccc2N1S(=O)(=O)c1ccc(Cl)cc1 (configuration not stated) 6.25%
CCOC(=O)C1CCN(C(=O)c2cccc(S(=O)(=O)N3CCCc4ccccc43)c2)CC1 -15.3%
O=C(Nc1cc2c(cc1Cl)-c1ccc([N+](=O)[O-])cc1C2=NO)C(F)(F)F -27.9%
CC(C)C(C(=O)O)N1CCS(=O)(=O)CC1 (configuration not stated) 4.35%
CCN(CC)c1ccc2cc(-c3nc(-c4cc(OC)c(OC)c(OC)c4)no3)c(=O)oc2c1 9.56%
CCOC(=O)c1ccc(NC(=O)c2cn(-c3ccccc3)nc2-c2ccc(OC)c(OC)c2)cc1 -9.46%
CC(OC(=O)C1CCN(S(=O)(=O)c2ccccc2C(F)(F)F)CC1)C(=O)N(C)Cc1ccccc1 (configuration not stated) 1.27%
